Measured values taken from PubChem BioAssay (NCI).
Where “and” joins values, the source holds several entries; their conditions need not be identical. Equal entries are not always repeated. About 83,000 compounds went through this panel and 20% of them were active in at least one assay; those are over-represented in the sample as a whole.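 Treatment: one concentration, 48 hours, 96-well format. Scoring: percent growth, with anything below 10 considered active.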 Calls of active or inactive are those of the source.

tested on: MDA-MB-468 breast; assay: NCI-60 one-dose screen, 48 h (100 = growth as untreated, 0 = no growth, -100 = all killed); settings: 10 µM unless noted

SMILES	growth
O=S(=O)(NCCNc1nccc(-c2c(-c3ccc(O)cc3)nc3sccn23)n1)c1cccc2ccccc12	94.6% (inactive)
CCN(CC)CCOC(=O)c1cc(OCc2ccccc2)c(OCc2ccccc2)c(OCc2ccccc2)c1	44% (inactive)
CN(C)S(=O)(=O)c1ccc(-c2nc(C(Cl)Cl)nc3cc(-c4ccccc4)nn23)cc1	60.7% (inactive)
CCOc1ccc(/C=N\N=C\c2ccc(OCC)cc2)cc1	77% (inactive)
OC(c1ccccc1)C(NC(Cc1ccccc1)c1ccccc1)c1ccccc1 (stereo not given)	89.3% (inactive)
Cc1cc(NCC(=O)Nc2ccc(-c3nc4ccccc4s3)cc2)no1	-46.7% (active)
FC(F)(F)c1cc(Nc2ccc3cc(OCCCN4CCOCC4)ccc3n2)ccc1Cl	31.1% (inactive)
Cc1ccc(C(=O)Nc2nc3c(s2)CN(Cc2ccccc2)CC3)cn1	67.1% (inactive)
O=C(Nc1ccccc1)OCC(CN1CCCCC1)OC(=O)Nc1ccccc1 (stereo not given)	59% (inactive) and 94.1% (inactive)
C[C@@H]1CC[C@@H]2[C@@H]1[C@H](OC(=O)/C=C/c1ccccc1)[C@]1(CCCOCCOCCOCCOC(=O)CCCC[C@@H]3SC[C@@H]4NC(=O)N[C@@H]43)C[C@@H](OC(=O)CO)[C@@]2(C)O1	111% (inactive)
Cc1cc(C(=O)c2ccc(Cl)cc2)ccc1O	96.1% (inactive)
C=CCn1c(-c2nc3ccc(C(=C(C#N)C#N)c4ccccc4)cc3[nH]2)cc2cc(Br)ccc21	42.6% (inactive)
COc1cccc2c(=O)c3c(sc12)c(NCCCNCCO)nc1ccccc13	71.3% (inactive)
COc1ccc(/C=c2\sc3n(c2=O)C2C(NN=3)N(C)C(=O)N2C)cc1 (stereo not given)	-8.89% (active)
O=C(CCl)NCCNc1nccc(Nc2ccc(S(=O)(=O)Nc3ccccn3)cc2)n1	21.1% (inactive)
N=C(N)c1ccc(-c2ccc(-c3ccc(F)cc3)s2)s1	-77% (active)
CCCN1CCN(c2ccc3nc(-c4ccc5nc(-c6cc(OC)c(OC)c(OC)c6)[nH]c5c4)[nH]c3c2)CC1	47.1% (inactive)
O=C1C(=O)c2ccccc2C(O)=C1CCCc1ccc(Oc2ccccc2)cc1	44.7% (inactive)
C/C(=N\OC(=O)Nc1cccc(Cl)c1)c1ccccc1	75.1% (inactive)
O=C1Nc2ccccc2SC1c1ccccc1Cl (stereo not given)	29.9% (inactive)
O=C(NO)c1ccc(Cn2c(=O)n(-c3ccccc3F)c(=O)c3ccccc32)cc1	-10.8% (active)
CN1CCN(c2ccc3nc(-c4ccc5nc(-c6ccc(OCCC(C)(C)C)cc6)[nH]c5c4)[nH]c3c2)CC1	-17.9% (active)
N#CSc1c[nH]c2cccc(/C=C/C(=O)/C=C(/C=C/c3cccc4[nH]cc(SC#N)c34)OB(F)F)c12	-32% (active)
CCOC(=O)C1=C(C)NC(C)=C(C(=O)OCc2ccccc2)C1c1cccc(C#N)c1 (stereo not given)	16% (inactive)
COc1cc(Cl)cc(-c2nn(-c3cccc(NC(=O)Nc4cccc(C(F)(F)F)c4)c3)cc2-c2ccncc2)c1	6.89% (active)
